Data as given in PubChem BioAssay AID624330 (Southern Research Specialized Biocontainment Screening …, 2012).
In all, about 340,000 compounds went through this assay and about 2,100 (0.62%) were called active. A selection follows. Potency and affinity values are given separately. Values without a mark were called inactive.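 The calls were made as follows: active = first-screen hits whose inhibition reached a set limit at any dose in the follow-up dose series; inconclusive = inhibition above the set first-screen limit but never retested; inactive = the rest.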

biological target: Rac GTPase-activating protein 1 (Homo sapiens) (UniProt Q9H0H5); experiment: MgcRacGAP GTPase-activating activity inhibitors, confirmation, biochemical, ADP Hunter fluorescence, primary and confirmatory (AID 624330); settings: MgcRacGAP-stimulated Rac1 GTP hydrolysis, at 30 µM, hits give high values, GST-tagged Rac1 F28L mutant substrate;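 also: fluorescence reports GDP produced by GAP-driven GTP hydrolysis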
Sequence (Q9H0H5 whole entry, looked up): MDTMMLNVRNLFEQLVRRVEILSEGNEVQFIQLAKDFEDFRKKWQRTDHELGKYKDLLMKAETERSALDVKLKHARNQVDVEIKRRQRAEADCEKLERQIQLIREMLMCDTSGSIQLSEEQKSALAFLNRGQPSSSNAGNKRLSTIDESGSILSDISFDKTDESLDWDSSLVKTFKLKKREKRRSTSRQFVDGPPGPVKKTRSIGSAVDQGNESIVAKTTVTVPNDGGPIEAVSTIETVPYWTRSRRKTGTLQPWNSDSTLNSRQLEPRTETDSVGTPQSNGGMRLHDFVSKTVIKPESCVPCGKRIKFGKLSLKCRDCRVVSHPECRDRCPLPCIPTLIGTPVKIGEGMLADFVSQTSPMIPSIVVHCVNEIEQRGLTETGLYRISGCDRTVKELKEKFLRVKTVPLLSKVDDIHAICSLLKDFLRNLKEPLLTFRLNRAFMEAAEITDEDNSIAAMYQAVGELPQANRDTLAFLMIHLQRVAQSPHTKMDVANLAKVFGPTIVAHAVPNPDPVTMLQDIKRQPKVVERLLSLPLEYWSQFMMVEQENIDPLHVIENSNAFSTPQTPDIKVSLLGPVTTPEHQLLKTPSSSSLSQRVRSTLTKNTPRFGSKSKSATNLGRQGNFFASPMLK

Going from CCn1c2ccccc2c2cc(NC(=O)CN3CCCC3)ccc21 to Cc1ccc(NC(=O)N2CCCc3ccccc32)cc1C, the inhibition falls from 5.72% to 3.97%.

Compared with Clc1ccc(OCCCCN2CCCCC2)cc1, OC(COc1ccc(Cl)cc1)CN1CCCCC1 (stereo unspecified) is lower in inhibition: 28.9% for the first, -6.24% for the second.

Compared with COc1ccc(OCC#CCNC(C)(C)C)cc1, COc1ccc(N/C=C/C(=O)C(C)(C)C)cc1 is lower in inhibition: 18% for the first, 16.3% for the second.

First: CC(C)NCC(O)COCCOc1ccc(Cl)cc1 (stereo unspecified)
Second: CC(C)Cn1c(N)c(/C=N/NC(=O)c2ccc(Cl)cc2)c(=O)n(C)c1=O
The inhibition of the first is lower: -1.4% for the first, 14.9% for the second.

Going from CN(C)CCCNc1ncnc2oc(-c3ccccc3)c(-c3ccccc3)c12 to CN(Cc1ccccc1)c1nc2c(c(=O)[nH]c(=O)n2C)n1CCOc1ccccc1, the inhibition rises from 10.3% to 13.5%.

Going from COc1ccccc1NC(=O)Cn1c(C)nc2c(sc(=S)n2Cc2ccco2)c1=O to C=CCn1c(SCCNC(C)=O)nc2cc(-c3ccccc3)sc2c1=O, the inhibition falls from 8.75% to -6.43%.

First: COC(=O)[C@H]1C[C@H]1[C@@H](NC(=O)c1ccc[nH]1)c1ccccc1
Second: COC(=O)C1C(O)=C(C=Nc2ccccc2)C(=O)CC1(C)C (stereo unspecified)
The inhibition of the first is lower: -1.4% for the first, -0.8% for the second.

Compared with CC(=O)c1ccc(N2CCN(CC(=O)NCc3ccccc3)CC2)cc1, COc1cccc(CNC(=O)CCC2CCCN(C(=O)c3ccc(C)nc3)C2)c1 (stereo unspecified) is lower in inhibition: 6.75% for the first, -7.59% for the second.

First: O=c1/c(=C/c2ccccn2)sc2nc3ccccc3n12
Second: Cc1ccc2c(nc3s/c(=C\c4ccc(-c5ccccc5C(=O)O)o4)c(=O)n32)c1C
The inhibition of the first is lower: 6.92% for the first, 19.4% for the second.

Compared with CC1(C)OC(=O)C(=CNCCc2ccc(O)cc2)C(=O)O1, CCC(=NCc1ccccc1)C1=C(O)C(C(=O)OC)C(C)(C)CC1=O (stereo unspecified) is lower in inhibition: 17.2% for the first, 2.32% for the second.

Compared with CC1(C)CC(=O)C(N=Nc2ccc(-c3ccccc3)cc2)=C(O)C1, COC(=O)C1C(O)=C(C=Nc2ccc3ccccc3c2)C(=O)CC1(C)C (stereo unspecified) is lower in inhibition: 9.24% for the first, 4.62% for the second.

First: O=C(Cn1nnc(-c2ccc(Cl)cc2)n1)NC1CCS(=O)(=O)C1 (stereo unspecified)
Second: O=C(CSc1nccn1-c1ccc(Cl)cc1)N1CCCc2ccccc21
The inhibition of the first is higher: 9.8% for the first, 4.77% for the second.

Compared with O=c1c2c([N+](=O)[O-])cc([N+](=O)[O-])cc2sn1Cc1ccccc1, O=[N+]([O-])c1ccc(S(=O)Cc2ccccc2)c([N+](=O)[O-])c1 (stereo unspecified) is lower in inhibition: 31% for the first, 4.1% for the second.

First: N#Cc1c(N)n(Cc2ccccc2)c(=O)c2cc([N+](=O)[O-])ccc12
Second: O=C1c2ccc([N+](=O)[O-])cc2S(=O)(=O)N1Cc1ccccc1
The inhibition of the first is lower: 9.07% for the first, 11.7% for the second.

Compared with CCOC(=O)C(=CNc1ccc(O)c(C(=O)OC)c1)C(=O)OCC, CCCC(=O)C1=C(O)C(C(=O)OC)C(C)(C)CC1=Nc1ccc(N)cc1 (stereo unspecified) is lower in inhibition: 17% for the first, 7.34% for the second.

Going from Cc1c(C(=O)COC(C)(C)C)[nH]c2ccccc12 to CCCC(=Nc1ccccc1)C1=C(O)C(C(=O)OC)C(C)(C)CC1=O (stereo unspecified), the inhibition falls from 8.87% to -1.06%.

First: O=C(NNC1OC(CO)C(O)C(O)C1O)c1cccc(Br)c1 (stereo unspecified)
Second: Cc1cccc(N2N=C(C(=O)O)CCC2=O)c1
The inhibition of the first is higher: 0.41% for the first, -5.61% for the second.

Compared with CC(=O)Nc1ccc(N/C=C/C(=O)C(C)(C)C)cc1, COC(=O)c1sccc1NC(=O)CN(C)NS(=O)(=O)c1ccc([N+](=O)[O-])cc1 is lower in inhibition: 7.27% for the first, -4.11% for the second.

First: O=C(O)CCCn1ccc2cc(S(=O)(=O)N3CCCC3)ccc21
Second: Clc1ccc(OCCCN2CCCCC2)c(Br)c1
The inhibition of the first is lower: 4.17% for the first, 27.6% for the second.

Compared with CC1CCN(CCCOc2ccc(Cl)cc2Br)CC1, Cc1cc(Br)ccc1OCCN1CCCC1 is higher in inhibition: 20.7% for the first, 31.4% for the second.

Compared with Cc1cc(Br)ccc1OCCOCCN1CCCC1, CCOc1cccc(CN2CCN(c3cccc(C(F)(F)F)c3)CC2)c1O is lower in inhibition: 21.4% for the first, 0.147% for the second.

Compared with CCCCC(=Nc1ccc(N)cc1)C1=C(O)C(C(=O)OC)C(C)(C)CC1=O (stereo unspecified), CCCCC(=O)Nc1nn(CC(C)C)c2nc3ccccc3cc12 is lower in inhibition: 28.1% for the first, -1.14% for the second.

Going from Cc1cccc(CNc2ccc(C(CC(N)=O)NC(=O)c3ccccc3)cc2[N+](=O)[O-])c1 (stereo unspecified) to CN1C(=O)S/C(=C\c2ccccc2OCc2ccc(C(=O)O)cc2)C1=O, the inhibition rises from -3.89% to 7.03%.

First: Cc1ccc2nc(C)cc(C(=O)OCC(=O)Nc3cccnc3Cl)c2c1
Second: O=C1NC(=S)N/C1=C\c1ccccc1OCc1ccc(C(=O)O)cc1
The inhibition of the first is lower: 5.5% for the first, 7.81% for the second.

Going from COC(=O)c1ccc(Oc2coc3cc(OCc4ccc([N+](=O)[O-])cc4)ccc3c2=O)cc1 to Cc1cc(=O)c(C(=O)O)nn1-c1cccc(C(F)(F)F)c1, the inhibition rises from -3.99% to 6.55%.

Compared with CCN1CCN(CCNC(=O)Cn2c(=O)c3cccn3c3ccc(F)cc32)CC1, COCC(=O)N1CCN(c2cccc(C(F)(F)F)c2)CC1 is lower in inhibition: 13.8% for the first, 4.48% for the second.

Going from C#CCNC(=O)C1=C[C@@H](C2CCCCC2)C[C@@H](OCCCCO)O1 to C/C=C(\C)C(=O)OC1[C@H](OC(C)=O)C2(CO)C(CC1(C)C)C1=CCC3C4(C)CCC(O[C@@H]5O[C@H](C(=O)O)[C@@H](O[C@@H]6O[C@H](CO)[C@@H](O)[C@H](O)[C@H]6O)[C@H](O)[C@H]5O[C@H]5O[C@H](CO)[C@@H](O)[C@H](O)[C@H]5O)[C@](C)(CO)C4CCC3(C)[C@]1(C)C[C@H]2O (stereo partly specified), the inhibition falls from 6.51% to 1.06%.

First: CCN(CC)C(=O)/C=C/c1ccccc1
Second: CCN(CC)CCOC(=O)/C=C/c1ccccc1
The inhibition of the first is higher: 10.4% for the first, 8.82% for the second.

Going from Cc1cccc(N2C(=O)CCC2=O)c1 to FC(F)(F)c1cccc(N2CCc3cn[nH]c32)c1, the inhibition rises from 7.43% to 12.6%.

Compared with Cc1nnc2ccc(N3CCN(c4cccc(C(F)(F)F)c4)CC3)nn12, OCCN(Cc1ccccc1)Cc1cccc(C(F)(F)F)c1 is higher in inhibition: 5.89% for the first, 16.5% for the second.

For CNC(=S)NCCCc1ccccc1, the inhibition was 8.61%.
